S1P2 blocker: human S1P2 receptor antagonists, primary screen, cell-based | inhibition, % at 5 µM | AID 736, 2007 | 97,000 compounds, 0.21% hits | cell-based S1P2 antagonist assay, inhibition at 5 uM; in the data active = inhibition above about 45%;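 also: CRE beta-lactamase reporter cells expressing human S1P2 stimulated with S1P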
Target sequence (O95136 whole entry, looked up): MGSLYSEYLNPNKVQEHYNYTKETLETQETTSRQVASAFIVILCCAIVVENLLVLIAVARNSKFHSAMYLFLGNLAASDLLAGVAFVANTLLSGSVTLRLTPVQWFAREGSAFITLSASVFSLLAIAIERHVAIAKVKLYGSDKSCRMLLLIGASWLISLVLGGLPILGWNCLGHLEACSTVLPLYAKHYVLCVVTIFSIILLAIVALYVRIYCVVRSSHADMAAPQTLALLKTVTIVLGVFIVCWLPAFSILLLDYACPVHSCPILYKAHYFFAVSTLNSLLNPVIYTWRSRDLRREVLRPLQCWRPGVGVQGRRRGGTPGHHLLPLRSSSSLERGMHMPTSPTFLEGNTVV
S1P2 agonist: S1P2 receptor agonists, primary screen, cell-based | activation, % at 4.5 µM | 97,000 compounds, 0.46% hits | Sphingosine 1-phosphate receptor 2 (Homo sapiens), O95136 | AID 729, 2007 | S1P2-expressing cell line, agonist reporter read-out; in the data active = activation above about 16%
GALR2 blocker: GALR2 antagonists in receptor-expressing cells, primary screen; 140,000 compounds, 0.39% hits; antagonist mode; AID 828, 2007; Galanin receptor type 2 (Homo sapiens), O43603; inhibition, % at 4 µM;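 also: cells stimulated with galanin 1-16 at roughly its EC80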
Target sequence (O43603 whole entry, looked up): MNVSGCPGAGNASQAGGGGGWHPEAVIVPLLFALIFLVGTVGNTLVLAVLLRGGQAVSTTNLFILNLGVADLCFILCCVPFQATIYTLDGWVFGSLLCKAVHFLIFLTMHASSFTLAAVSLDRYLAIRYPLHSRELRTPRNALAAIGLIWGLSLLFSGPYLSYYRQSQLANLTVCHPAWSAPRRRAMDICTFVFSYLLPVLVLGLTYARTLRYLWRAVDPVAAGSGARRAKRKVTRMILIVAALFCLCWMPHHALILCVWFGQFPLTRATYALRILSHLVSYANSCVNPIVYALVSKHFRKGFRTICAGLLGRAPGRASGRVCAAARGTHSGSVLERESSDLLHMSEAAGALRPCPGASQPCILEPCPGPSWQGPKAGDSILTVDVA
GALR2 agonist: GALR2 receptor agonists, primary screen, cell-based; 140,000 compounds, 0.48% hits; activation, % (test concentration not listed); GALR2-expressing cells, agonist activation read-out; Galanin receptor type 2 (Homo sapiens), O43603; in the data active = activation above about 5%, passing the limit was not always enough
GALR2 ant conf: GALR2 antagonists, retest of hits, confirmation, cell-based. GALR2-expressing cells, antagonist mode, inhibition. AID 866, 2007. inhibition, % at 4 µM. 480 compounds, 60% hits. shares compounds with GALR2 blocker;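 also: cells stimulated with galanin at about its EC80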
BLA inh counter: inhibitors of NFAT-driven beta-lactamase reporter, confirmation, counter-screen for GALR2 antagonist project, CHO NFAT-bla cells, FRET readout; shares compounds with GALR2 blocker; thapsigargin-stimulated; inhibition, % at 4.2 µM; 480 compounds, 36% hits; AID 867, 2007;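 active = inhibition above the mean inhibition across tested compounds plus 3 SD, cut at about 27% in these data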
Of the large screens only hits and unclear results are named; the others gave an inactive call (follow-up assays come after a bar, where shown). Hits are enriched below; roughly 1.2% of the tested compounds scored in any of these assays. Rule as the data show it, unless noted: active = inhibition above about 27%; inactive = the rest.

Cc1ccc(N)c2c1OCCC2=O	none (no result: S1P2 blocker, S1P2 agonist)
CCCCC(CC)C(=O)NCCc1ccc(S(N)(=O)=O)cc1 (centres undefined)	none
COc1ccc(NC(=O)/C(Cl)=C(/Cl)S(=O)(=O)Cc2ccc(C)cc2)cn1	S1P2 blocker 90, GALR2 blocker 78 | GALR2 ant conf 93 | BLA inh counter 95
Cn1c(-c2c(N)n(CCc3ccccc3)c3nc4ccccc4nc23)nc2ccccc21	S1P2 blocker 59, GALR2 blocker 36 | GALR2 ant conf 45 | BLA inh counter 54
COc1ccc(Cl)cc1N1C(=O)/C(=C\c2sccc2C)N=C1SCC(=O)NC1CC1	none
O=C(C1=NN(c2ccccc2)C2C(=O)N(c3ccccc3Cl)C(=O)C12)c1ccccc1 (centres undefined)	GALR2 blocker 29 (no result: S1P2 blocker, S1P2 agonist) | GALR2 ant conf inactive | BLA inh counter 42
CCCN(CCC)CC(O)Cn1cc(/C=C/C(=O)c2cccs2)c2ccccc21 (centres undefined)	GALR2 blocker 53 (no result: S1P2 blocker, S1P2 agonist) | GALR2 ant conf 32 | BLA inh counter 44
O=C(Nc1nc(-c2ccccc2)cs1)c1cccs1	none
CCc1nnc(NC(=O)C=C(C)C)s1	GALR2 blocker 28 | GALR2 ant conf inactive | BLA inh counter inactive
Cc1cnc(NC(=O)Cc2c[nH]c3ccccc23)s1	GALR2 blocker 33 | GALR2 ant conf inactive | BLA inh counter inactive
O=C(Nc1ccccc1)c1nnsc1S(=O)c1ccc(Cl)cc1 (centres undefined)	S1P2 blocker 64, GALR2 blocker 39 | GALR2 ant conf 35 | BLA inh counter 56
COc1ccc(/C(N)=N/O)cc1O	none (no result: S1P2 blocker, S1P2 agonist)
COc1ccc(C2C(C#N)=C(N)Oc3c2c(-c2ccccc2)nn3-c2ccccc2)c(OC)c1OC (centres undefined)	none (no result: S1P2 blocker, S1P2 agonist)
CCCCCCc1cc2cc(C(=O)Nc3ccccc3)c(=O)oc2cc1O	none (no result: S1P2 blocker, S1P2 agonist)
C=CCn1c(SCC(=O)c2[nH]c(C)c(C(=O)OCC)c2C)nc2scc(-c3ccc(OC)cc3)c2c1=O	none (no result: S1P2 blocker, S1P2 agonist)
Cc1cc(=O)[nH]c(N/N=C/c2sccc2C)n1	none (no result: S1P2 blocker, S1P2 agonist)
Cn1nc([N+](=O)[O-])nc1Oc1ccc(C(C)(C)C)cc1	none (no result: S1P2 blocker, S1P2 agonist)
CC(NC(=O)Cn1ncc(Cl)c(Cl)c1=O)C12CC3CC(CC(C3)C1)C2 (centres undefined)	GALR2 blocker 57 (no result: S1P2 blocker, S1P2 agonist) | GALR2 ant conf 72 | BLA inh counter 74
CC(C)(CNC(=O)/C=C/c1ccc(F)cc1)CNC(=O)/C=C/c1ccc(F)cc1	none (no result: S1P2 blocker, S1P2 agonist)
COc1ccc(-n2cc(C(=O)c3cc4ccccc4oc3=O)c(C(C)=O)n2)cc1	none
Cc1sc2ncnc(NCc3ccccc3)c2c1C	GALR2 blocker 29 | GALR2 ant conf inactive | BLA inh counter inactive
O=C1C=C(Nc2ccccc2O)c2ccccc2C1=O	GALR2 blocker 28 | GALR2 ant conf inactive | BLA inh counter 29
CC1=C(C(=O)Nc2cccc(F)c2)C(c2ccsc2)C2=C(CC(C)(C)CC2=O)N1 (centres undefined)	none (no result: S1P2 blocker, S1P2 agonist)
Cn1c(-c2c(N)n(CCCc3ccccc3)c3nc4ccccc4nc23)nc2ccccc21	S1P2 blocker 75, GALR2 blocker 38 | GALR2 ant conf 51 | BLA inh counter 55
O=C1C=C(NC2=CC3OC(c4ccccc4)OCC3OC2=O)CCC1 (centres undefined)	GALR2 blocker 70 (no result: S1P2 blocker, S1P2 agonist) | GALR2 ant conf 84 | BLA inh counter 74
O=C(CN(CC1CCCO1)C(=O)CCC(=O)Nc1ccccn1)NCc1ccccc1 (centres undefined)	GALR2 blocker 30 | GALR2 ant conf inactive | BLA inh counter inactive
COc1ccc(OC)c2c1nc1n2CCS1	none (no result: S1P2 blocker, S1P2 agonist)
O=C(/C=C/c1cn(CC(O)CN2CCCCC2)c2ccccc12)c1cccs1 (centres undefined)	none (no result: S1P2 blocker, S1P2 agonist)
Cc1sc2ncnc(NCC3COc4ccccc4O3)c2c1C (centres undefined)	GALR2 blocker 39 (no result: S1P2 blocker, S1P2 agonist) | GALR2 ant conf 46 | BLA inh counter inactive
O=c1c(Cl)c(NCCCO)cnn1-c1nc2ccccc2[nH]1	GALR2 blocker 36 | GALR2 ant conf 42 | BLA inh counter 37
Cc1ccc(S(=O)(=O)N[C@H](C(=O)Oc2ccc3c(C(F)(F)F)cc(=O)oc3c2)c2ccccc2)cc1	S1P2 blocker 58, GALR2 blocker 44 | GALR2 ant conf inactive | BLA inh counter 36
O=c1cc(-c2ccccc2Cl)oc2cc(O)cc(O)c12	none (no result: S1P2 blocker, S1P2 agonist)
O=C(Nc1nc(-c2cccc3ccccc23)cs1)c1cnccn1	none (no result: S1P2 blocker, S1P2 agonist)
COc1ccc(Cc2nc(C(=O)Nc3ccc(Cl)cc3)cs2)cc1	none
Cc1cc(/C=N/n2cnnc2)c(C)n1-c1ccc(OCc2ccc(Cl)cc2Cl)cc1	S1P2 blocker 74, GALR2 blocker 29 | GALR2 ant conf 45 | BLA inh counter inactive
COc1ccc(C(=O)N(c2ccccc2)C2C=CS(=O)(=O)C2)cc1 (centres undefined)	GALR2 blocker 30 | GALR2 ant conf inactive | BLA inh counter inactive
O=c1c2c(-c3cccs3)csc2ncn1-c1ccc(Br)cc1	GALR2 blocker 55 | GALR2 ant conf inactive | BLA inh counter inactive
COc1cc(/C=N/NC(=O)c2cc(-c3cccn3C)n[nH]2)cc(OC)c1OC	none
COc1cc(/C=C2\SC(=Nc3ccccc3)N(CCc3c[nH]c4ccccc34)C2=O)ccc1OC(C)C(=O)O (centres undefined)	none (no result: S1P2 blocker, S1P2 agonist)
COc1ccc(/C=N/NC(=O)OC(C)(C)C)cc1OC	none (no result: S1P2 blocker, S1P2 agonist)
CCOC(=O)c1ccc(N2C(=O)CC(N3CCC(O)(c4ccc(Br)cc4)CC3)C2=O)cc1 (centres undefined)	S1P2 blocker 46.4, GALR2 blocker 29.8 | GALR2 ant conf 39.6 | BLA inh counter inactive
C=CCN1C(=O)N/C(=C/c2ccc(N3CCOCC3)o2)C1=O	GALR2 blocker 38 (no result: S1P2 blocker, S1P2 agonist) | GALR2 ant conf inactive | BLA inh counter inactive
O=C1C=CC(O)(c2cc(=O)c3c(O)cc(O)cc3o2)C=C1	GALR2 blocker 90 (no result: S1P2 blocker, S1P2 agonist) | GALR2 ant conf 83 | BLA inh counter 39
O=C(NN1C(=O)c2ccccc2C1=O)C1C2CCCCC21 (centres undefined)	none (no result: S1P2 blocker, S1P2 agonist)
CC(NC(=O)Nc1nnc(C(F)(F)F)s1)(C(F)(F)F)C(F)(F)F	GALR2 blocker 38.1 | GALR2 ant conf inactive | BLA inh counter inactive
CCOC(=O)COc1ccc(S(=O)(=O)NCc2ccncc2)cc1	GALR2 blocker 33 | GALR2 ant conf 33 | BLA inh counter inactive
C=CCn1c(NS(=O)(=O)c2ccccc2)c(S(=O)(=O)c2ccc(C)cc2)c2nc3ccccc3nc21	none (no result: S1P2 blocker, S1P2 agonist)
O=c1cc(-c2cccs2)oc2ccc(Cl)cc12	none
Cc1nn(-c2cccc(Cl)c2)c(Cl)c1/C=N/NC(=O)c1cccnc1	none (no result: S1P2 blocker, S1P2 agonist)
C=CCSC(=C(C#N)C#N)c1cc2c([nH]1)CCCC2	GALR2 blocker 30.6 | GALR2 ant conf 27.0 | BLA inh counter inactive
Cc1ccc(NC(=O)CC(O)(C(F)(F)F)C(F)(F)F)c(Br)c1	GALR2 blocker 28 | GALR2 ant conf inactive | BLA inh counter inactive
C=CCN(CC=C)c1cnn(-c2nc3ccccc3[nH]2)c(=O)c1Cl	none
O=C(NC(=S)N1CCN(c2ccc(C(F)(F)F)cc2[N+](=O)[O-])CC1)c1cccs1	none (no result: S1P2 blocker, S1P2 agonist)
Cc1ccc(N=Cc2sc(O)c3ccccc23)cc1	GALR2 blocker 28 | GALR2 ant conf 32 | BLA inh counter 32
Cc1nc2ccc(NC(=O)c3cc(S(=O)(=O)N(C)c4ccccc4)ccc3Cl)cc2s1	GALR2 blocker 37 (no result: S1P2 blocker, S1P2 agonist) | GALR2 ant conf 31 | BLA inh counter inactive
COc1ccc(OC)c(NC(=O)C2CCCN(S(=O)(=O)c3cccc4nsnc34)C2)c1 (centres undefined)	none
